Measured values taken from article PMC5540273 (PLoS ONE, 2017).

tested on: T1, CDC2L5; details: concentration: 1 μM, replicates: in singlicate; n = 1
T1 construct: gene CDK13
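Further: KINOMEscan kinase panel screen.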

| Structure (SMILES) | %Inh |
| --- | --- |
| Cc1ccc(NC(=O)Nc2ccc(Cl)c(C(F)(F)F)c2)cc1-c1ccc(C(=O)Nc2ccncc2)cc1 [GSK1398470] | 0% |
| FC(F)(F)c1ccccc1-c1cc(-c2c[nH]nc2-c2ccccn2)ccn1 [GW679396] | 0% |
| COC(=O)c1cccc(NC(=O)NC2CCN(c3ccnc(Nc4ccc(F)cc4)n3)C2)c1 (centres unmarked) [GSK1379725] | 0% |
| Fc1ccc(-c2nn3cccc(F)c3c2-c2ccncc2)cc1 [GW475620] | 0% |
| Cc1ccc(NC(=O)Nc2ccc(Cl)cc2)cc1-c1ccc(C(=O)Nc2ccncc2)cc1 [GSK1398472] | 0% |
| COC(=O)C(Cc1ccccc1)NC(=O)NC1CCN(c2ccnc(Nc3ccc(F)cc3)n2)C1 (centres unmarked) [GSK1379714] | 0% |
| COc1ccc(Nc2nccc(NCCNC(=O)Nc3cc(C)ccc3C)n2)cc1 [GSK1379899] | 0% |
| Fc1ccc(-c2nc3n(c2-c2ccncc2)CCS3)cc1 [GI98581] | 0% |
| CC(=O)c1cccc(NC(=O)NC2CCN(c3ccnc(Nc4ccc(F)cc4)n3)C2)c1 (centres unmarked) [GSK1379710] | 0% |
| Cc1ccc(-c2nc(Nc3ccncc3)c3ccccc3n2)s1 [GSK189015] | 0% |
| O=c1cc(N2CCOCC2)nc2n(Cc3cccc(Cl)c3Cl)c3ccccc3n12 [GSK2299009] | 0% |
| Cc1ccccc1Cn1ccn2c(=O)cc(N3CCOCC3)nc12 [GSK2269905] | 0% |
| O=C(Nc1n[nH]c2nc(-c3cccs3)c(Br)cc12)C1CCCC1 [SB-743341] | 13% |
| Cn1cncc1-c1cc2c(Nc3ccc(OCc4ccccc4)cc3)ncnc2cn1 [GW281179] | 0% |
| CNc1nc(-c2ccc3c(N)n[nH]c3c2)cc(N2C[C@@H](C(=O)NC3CCCCC3)OC[C@H]2C)n1 [GSK2375584] | 0% |
| COc1cccc(C2=C(Nc3cc(Cl)c(O)c(Cl)c3)C(=O)NC2=O)c1 [SB-390767] | 0% |
| Cn1cnc2c(N)ncnc21 [SKF-97623] | 0% |
| O=c1cc(N2CCOCC2)nc2n(Cc3ccccc3F)ccn12 [GSK2297428] | 0% |
| COc1ccc(-c2coc3ccc(-c4nnc(C)o4)cc23)cc1 | 21% |

| Structure (SMILES) | %Inh |
| --- | --- |
| Cc1ccccc1-c1cc(-c2c[nH]nc2-c2ccccn2)ccn1 [GW680061] | 0% |
| Nc1cccc(-c2ccc3c(N)n[nH]c3c2)n1 [GSK2192730] | 0% |
| CNC(=O)c1ccc(C)c(-n2c(C)cc(OCc3ccc(F)cc3F)c(Br)c2=O)c1 | 0% |
| O=C(Nc1n[nH]c2nc(-c3ccco3)c(Br)cc12)C1CCN(Cc2ccccc2)C1.O=C(O)[C@H](O)[C@@H](O)C(=O)O (centres unmarked) [SB-742034] | 44% |
| NS(=O)(=O)c1cccc(N/C=C2\C(=O)Nc3ccc(S(=O)(=O)Cc4c(Cl)cccc4Cl)cc32)c1 [GSK398099] | 0% |
| c1ccc(-c2ccnc3[nH]ccc23)cc1 [SB-693578] | 0% |
| CNc1nc(-c2ccc3c(N)n[nH]c3c2)cc(N2C[C@@H](C(=O)Nc3ccccc3)CC[C@H]2C)n1 [GSK2298859] | 0% |
| COC(=O)c1cccc(NC(=O)NC2CCN(c3ccnc(Nc4ccc(OC)cc4)n3)C2)c1 (centres unmarked) [GSK1379746] | 0% |
| COc1ccc(Nc2nccc(-c3ccc(NC(=O)c4cc5cc(F)ccc5[nH]4)cc3)n2)cc1 [GSK1229496] | 0% |
| Cl.Cl.Cl.N#Cc1ccc(CCNc2nccc(-c3cccc(CN4CCNCC4)c3)n2)cc1 [GSK2137462] | 0% |
| O=C(Nc1n[nH]c2cc(-c3ccsc3)ccc12)C1CC1 [SB-732932] | 47% |
| COc1ccc(Nc2nccc(N3CCC(NC(=O)c4cc5ccccc5s4)C3)n2)cc1 (centres unmarked) [GSK1379738] | 0% |
| COc1ccc2cc(-c3nc(-c4ccccc4C(C)C)[nH]c3-c3ccncc3)ccc2c1 [SB-660566] | 0% |
| CC[C@@H]1CO[C@H](C(=O)Nc2ccccc2)CN1c1cc(-c2ccc3c(N)n[nH]c3c2)nc(NC)n1 [GSK2376236] | 0% |
| Cc1ccc(NC(=O)c2ccc(Cl)cc2)cc1-c1ccc(C(=O)Nc2ccncc2)cc1 [GSK1398467] | 0% |
| COc1cccc(NC(=O)Nc2ccc(C)c(-c3ccc(C(=O)Nc4ccncc4)cc3)c2)c1 [GSK1398474] | 0% |
| COc1ccc(CSc2nnc(-c3ccc4c(c3)CCO4)o2)cc1 | 90% |
| Cc1cccc2c(-c3ccncn3)c(-c3ccc(F)cc3)nn12 [GW515532] | 0% |

tested on: T2, CDK11; details: concentration: 1 μM, replicates: in singlicate; n = 1
T2 construct: gene CDK19

| Structure (SMILES) | %Inh |
| --- | --- |
| Cc1ccc(NC(=O)Nc2ccc(Cl)c(C(F)(F)F)c2)cc1-c1ccc(C(=O)Nc2ccncc2)cc1 [GSK1398470] | 11% |
| FC(F)(F)c1ccccc1-c1cc(-c2c[nH]nc2-c2ccccn2)ccn1 [GW679396] | 0% |
| COC(=O)c1cccc(NC(=O)NC2CCN(c3ccnc(Nc4ccc(F)cc4)n3)C2)c1 (centres unmarked) [GSK1379725] | 68% |
| Fc1ccc(-c2nn3cccc(F)c3c2-c2ccncc2)cc1 [GW475620] | 10% |
| Cc1ccc(NC(=O)Nc2ccc(Cl)cc2)cc1-c1ccc(C(=O)Nc2ccncc2)cc1 [GSK1398472] | 8% |
| COC(=O)C(Cc1ccccc1)NC(=O)NC1CCN(c2ccnc(Nc3ccc(F)cc3)n2)C1 (centres unmarked) [GSK1379714] | 48% |
| COc1ccc(Nc2nccc(NCCNC(=O)Nc3cc(C)ccc3C)n2)cc1 [GSK1379899] | 0% |
| Fc1ccc(-c2nc3n(c2-c2ccncc2)CCS3)cc1 [GI98581] | 7% |
| CC(=O)c1cccc(NC(=O)NC2CCN(c3ccnc(Nc4ccc(F)cc4)n3)C2)c1 (centres unmarked) [GSK1379710] | 80% |
| Cc1ccc(-c2nc(Nc3ccncc3)c3ccccc3n2)s1 [GSK189015] | 9% |
| O=c1cc(N2CCOCC2)nc2n(Cc3cccc(Cl)c3Cl)c3ccccc3n12 [GSK2299009] | 94.4% |
| Cc1ccccc1Cn1ccn2c(=O)cc(N3CCOCC3)nc12 [GSK2269905] | 0% |
| O=C(Nc1n[nH]c2nc(-c3cccs3)c(Br)cc12)C1CCCC1 [SB-743341] | 0% |
| Cn1cncc1-c1cc2c(Nc3ccc(OCc4ccccc4)cc3)ncnc2cn1 [GW281179] | 47% |
| CNc1nc(-c2ccc3c(N)n[nH]c3c2)cc(N2C[C@@H](C(=O)NC3CCCCC3)OC[C@H]2C)n1 [GSK2375584] | 16% |
| COc1cccc(C2=C(Nc3cc(Cl)c(O)c(Cl)c3)C(=O)NC2=O)c1 [SB-390767] | 0% |
| Cn1cnc2c(N)ncnc21 [SKF-97623] | 0% |
| O=c1cc(N2CCOCC2)nc2n(Cc3ccccc3F)ccn12 [GSK2297428] | 0% |
| COc1ccc(-c2coc3ccc(-c4nnc(C)o4)cc23)cc1 | 0% |

| Structure (SMILES) | %Inh |
| --- | --- |
| Cc1ccccc1-c1cc(-c2c[nH]nc2-c2ccccn2)ccn1 [GW680061] | 2% |
| Nc1cccc(-c2ccc3c(N)n[nH]c3c2)n1 [GSK2192730] | 3% |
| CNC(=O)c1ccc(C)c(-n2c(C)cc(OCc3ccc(F)cc3F)c(Br)c2=O)c1 | 57% |
| O=C(Nc1n[nH]c2nc(-c3ccco3)c(Br)cc12)C1CCN(Cc2ccccc2)C1.O=C(O)[C@H](O)[C@@H](O)C(=O)O (centres unmarked) [SB-742034] | 0% |
| NS(=O)(=O)c1cccc(N/C=C2\C(=O)Nc3ccc(S(=O)(=O)Cc4c(Cl)cccc4Cl)cc32)c1 [GSK398099] | 0% |
| c1ccc(-c2ccnc3[nH]ccc23)cc1 [SB-693578] | 20% |
| CNc1nc(-c2ccc3c(N)n[nH]c3c2)cc(N2C[C@@H](C(=O)Nc3ccccc3)CC[C@H]2C)n1 [GSK2298859] | 0% |
| COC(=O)c1cccc(NC(=O)NC2CCN(c3ccnc(Nc4ccc(OC)cc4)n3)C2)c1 (centres unmarked) [GSK1379746] | 76% |
| COc1ccc(Nc2nccc(-c3ccc(NC(=O)c4cc5cc(F)ccc5[nH]4)cc3)n2)cc1 [GSK1229496] | 22% |
| Cl.Cl.Cl.N#Cc1ccc(CCNc2nccc(-c3cccc(CN4CCNCC4)c3)n2)cc1 [GSK2137462] | 0% |
| O=C(Nc1n[nH]c2cc(-c3ccsc3)ccc12)C1CC1 [SB-732932] | 5% |
| COc1ccc(Nc2nccc(N3CCC(NC(=O)c4cc5ccccc5s4)C3)n2)cc1 (centres unmarked) [GSK1379738] | 41% |
| COc1ccc2cc(-c3nc(-c4ccccc4C(C)C)[nH]c3-c3ccncc3)ccc2c1 [SB-660566] | 33% |
| CC[C@@H]1CO[C@H](C(=O)Nc2ccccc2)CN1c1cc(-c2ccc3c(N)n[nH]c3c2)nc(NC)n1 [GSK2376236] | 12% |
| Cc1ccc(NC(=O)c2ccc(Cl)cc2)cc1-c1ccc(C(=O)Nc2ccncc2)cc1 [GSK1398467] | 2% |
| COc1cccc(NC(=O)Nc2ccc(C)c(-c3ccc(C(=O)Nc4ccncc4)cc3)c2)c1 [GSK1398474] | 0% |
| COc1ccc(CSc2nnc(-c3ccc4c(c3)CCO4)o2)cc1 | 0% |
| Cc1cccc2c(-c3ccncn3)c(-c3ccc(F)cc3)nn12 [GW515532] | 0% |
